# Screening data from PubChem BioAssay.
# D1 agonist: activates the human D1 dopamine receptor; activation, % at 2 µM; AID 504660; P21728; 360,000 tested, 1% active; HEK293 T-REx D1 cells, calcium flux, agonist mode; in the data active = activation above about 30%; also: 0% is about no effect
#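 Tetracycline-induced HEK293 TREx D1 cells, force-coupled to calcium signalling, were dye-loaded with a no-wash calcium kit. Compound was pin-added after a 10 s baseline. Fluorescence was read kinetically at 1 cycle/s for 180 s, with calcium rises flagged as agonism.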
# D3 antag: blocks the human D3 dopamine receptor; max response, negative = inhibition, %; 360,000 tested, 2.5% active; D3R cells, DiscoveRx beta-arrestin luminescence, antagonist mode; active compounds read low; in the data active = max response below about -50%; also: % is scaled to controls: 0 for no effect and ±100 for the full control effect
# Target sequence (P35462 whole entry, looked up): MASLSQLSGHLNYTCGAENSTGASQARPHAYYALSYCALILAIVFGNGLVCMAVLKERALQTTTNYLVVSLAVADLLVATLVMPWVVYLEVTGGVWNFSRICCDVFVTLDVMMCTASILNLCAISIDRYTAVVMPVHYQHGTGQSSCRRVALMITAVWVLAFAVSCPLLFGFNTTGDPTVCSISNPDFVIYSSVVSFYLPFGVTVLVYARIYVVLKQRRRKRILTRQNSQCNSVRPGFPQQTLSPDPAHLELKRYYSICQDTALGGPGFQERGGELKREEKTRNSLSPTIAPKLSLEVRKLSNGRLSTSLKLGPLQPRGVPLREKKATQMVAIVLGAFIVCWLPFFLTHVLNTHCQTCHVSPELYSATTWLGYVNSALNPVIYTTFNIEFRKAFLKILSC
#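 Cells plated overnight at 1500 cells/well, then exposed to library compounds with dopamine controls for 90 minutes at 37 degrees C. DiscoveRx reagent added for 30–60 minutes at room temperature; luminescence read, quantitative HTS format.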
# D1 antag: human D1 dopamine receptor antagonism; P21728; HEK293 TREx D1 cells, calcium flux, dopamine EC80; active compounds read low; activity change, negative = inhibition, % at 10 µM; 360,000 tested, 3.2% active; AID 504652; in the data active = activity change below about -30%; also: % is scaled to controls: 0 for no effect and ±100 for the full control effect
#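 Compound effects on dopamine-evoked calcium signalling were measured in tetracycline-induced HEK293 Trex D1 cells. Dopamine at EC80 followed a 180 s compound pre-read, and fluorescence was tracked kinetically for 180 s more.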
# D1 PAM: enhances dopamine response at the human D1 receptor | P21728 | HEK293 TREx D1 cells, calcium flux, dopamine EC20 potentiation | potentiation, % at 10 µM | 360,000 tested, 0.036% active; in the data active = potentiation above about 30%; also: 0% is about no effect
# DRD3 agonist: activates the human D3 dopamine receptor. D3R DiscoveRx beta-arrestin cells, luminescence, 90 min. AID 652048. 410,000 tested, 0.58% active. max activation, %. P35462; in the data active = max activation above about 30%; also: 0% is about no effect
#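 Cells at 1500/well, incubated overnight, then treated with pinned compounds (dopamine as control) for 90 min at 37 degrees C. DiscoveRx reagent added for 30 - 60 minutes at room temperature; luminescence read.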
# * marks the source's active call; other numbers are inactive results; ? = inconclusive; · = no result given; ! = not confirmed by another sample. Most compounds without a hit are left out; they make up all but 6.1% or so of the library.
SMILES,D1 agonist,D3 antag,D1 antag,D1 PAM,DRD3 agonist
COc1ccc(-n2c(C)cc(/C=C3\C(=O)NN(c4ccccc4)C3=O)c2C)cc1,2,-59*,-24,0,4
CCCCCCOC(=O)Cc1c(C)nc(N)[nH]c1=O,1,6,5,2,0
CCOC(=O)Cc1csc(NC(=O)CN(C)S(=O)(=O)c2cccc3cccnc23)n1,5,-18,-46*,·,-4
COc1ccc(C2=CC3=C(Br)C(=O)C(C)(OC(=O)c4cccs4)C(=O)C3=CO2)cc1 (configuration not stated),·,-55*,·,·,10
Cc1cc(OCC(=O)Nc2cccc(S(=O)(=O)N3CCCC3)c2)ccc1Cl,23,7,-30*,2,-2
CSc1nsc(/C=C/Nc2cccc(Cl)c2)c1C#N,7,?,-33*,-8,2
CC(=O)NC(CC(C)C)C(=O)NC(Cc1ccccc1)C(N)=O (configuration not stated),-1,9,-14,-2,30*
CC1(c2ccccc2Cl)NC(=O)N(CC(=O)N2CCc3ccccc3C2)C1=O (configuration not stated),6,?,4,-3,2
CCOc1c(CC2C(=O)Nc3ccc(Br)cc32)cccc1OC (configuration not stated),69*,·,-41*,-2,-1
CNc1cccc(-c2cccc(O)c2)n1,·,-53*,·,·,-15
CCc1ccc(S(=O)(=O)Nc2ccc(O)c3c(=O)cc(-c4ccccc4Cl)oc23)cc1,1,-22,2,-1,-42
CCOc1ccc(C2C(=O)N(C3CCCCCC3)CC(=O)N2CCc2ccccc2)cc1OC (configuration not stated),-1,·,13,-1,-14
CCCC(=O)OCCNc1cc(SCc2ccco2)c2nonc2c1[N+](=O)[O-],2,3,17,-1,-4
CCCCCCCCCOC(=O)C(CC(=O)O)N1CCOCC1 (configuration not stated),3,-52*,-2,0,8
Cc1ccc2[nH]c3nc(SCCN4CCOCC4)nnc3c2c1,1,-57*,5,-2,-3
CCCCOc1cccc(C2c3c(-c4cc(C)ccc4O)n[nH]c3C(=O)N2CCOC)c1 (configuration not stated),-1,·,18,1,42*
COc1ccccc1CCNC(=O)Cc1c(C)c2c(cc(C)c3c(C)coc32)oc1=O,1,·,-14,2,-8
Cc1cccc(-c2nnc(SCc3cc(=O)c4cccc(Cl)c4[nH]3)n2C)c1,2,·,15,-1,18
CCCNC(=S)Nc1cccc(C(F)(F)F)c1,17,0,-12,-2,2
CC(C)c1nnc(NC(=O)CCC(=O)N2CCN(Cc3ccccc3)CC2)s1,2,8,11,-5,-1
CC(=NCc1ccco1)c1c(C)[nH]n(-c2nc3ccccc3s2)c1=O,-1,16,-66*,-7,-2
CCn1cc(C(=O)N(C)c2ccc(C(C)C)cc2)c2cc(OC)c(OC)cc2c1=O,4,·,17,0,-1
COc1ccc(OC)c(Nc2ncc3c(n2)CCN(Cc2cc(OC)c(OC)c(OC)c2)C3)c1,-1,·,-8,1,-11
CC(C)(c1cc(Br)c(O)c(Br)c1)c1cc(Br)c(O)c(Br)c1,27,0,·,-3,30*
CCOC(=O)c1ccc(NC(=O)C(CC)Sc2nc3ncccc3o2)cc1 (configuration not stated),0,·,16,-4,-18
Cc1ccc2nc(Cc3ccc(N)cc3)oc2c1,1,-16,-31*,-12,-3
Cc1ccc(C2C=C(c3ccccc3)Nc3nc(NS(=O)(=O)c4ccccc4)nn32)cc1 (configuration not stated),31*,·,10,-3,7
COc1cc(/C=C(\C#N)c2nc3ccc(C)cc3[nH]2)c([N+](=O)[O-])cc1OC,1,-52*,3,3,-3
